From PubChem BioAssay
D2 ag-1: activates the human D2 dopamine receptor | DiscoveRx PathHunter D2 beta-arrestin, luminescence, 90 min; 100% = 57 uM dopamine signal | activation, % (no concentration beside the values) | 360,000 compounds, 0.084% hits; in the data active = activation above about 40%; inconclusive = between about 15% and that limit
Target sequence (P14416 whole entry, looked up): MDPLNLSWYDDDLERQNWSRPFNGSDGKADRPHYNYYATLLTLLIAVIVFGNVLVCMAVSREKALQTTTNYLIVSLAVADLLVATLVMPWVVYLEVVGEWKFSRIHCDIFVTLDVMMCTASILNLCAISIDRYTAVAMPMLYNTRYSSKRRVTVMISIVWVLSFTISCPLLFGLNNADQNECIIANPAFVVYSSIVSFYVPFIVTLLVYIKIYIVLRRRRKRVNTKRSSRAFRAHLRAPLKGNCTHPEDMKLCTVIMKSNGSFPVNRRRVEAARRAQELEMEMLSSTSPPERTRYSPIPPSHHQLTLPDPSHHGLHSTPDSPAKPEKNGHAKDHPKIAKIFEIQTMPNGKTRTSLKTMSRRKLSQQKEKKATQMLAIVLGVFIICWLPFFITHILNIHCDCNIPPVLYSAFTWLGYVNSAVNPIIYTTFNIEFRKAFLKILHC
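DiscoveRx PathHunter D2 beta-arrestin cells (2,100/well) attached overnight, then compound-stimulated 90 min at 37 C in HBSS/10 mM HEPES/0.1% Tween-20 buffer; beta-galactosidase complementation read by luminescence after 1 h at ambient temperature. Dopamine 57 uM final (EC100) as control.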
D2 PAM-1: positively modulates the human D2 dopamine receptor allosterically | P14416 | HEK293 T-REx D2, calcium flux, EC20 dopamine potentiation | potentiation, % at 10 µM | 340,000 compounds, 0.34% hits;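 active = potentiation over 3 SD above the plate norm, cut at about 30% in these data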
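Potentiation of an EC20 dopamine calcium response is measured in a force-coupled, tetracycline-inducible Hek293 Trex D2 line. Compound-only kinetic reads over 180 s flag agonists before dopamine addition.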
D2 antagonist: antagonizes the human D2 dopamine receptor; P14416; HEK293 TREx D2 cells, calcium flux, dopamine EC80; 340,000 compounds, 2% hits; inhibition, % at 10 µM; in the data active = inhibition above about 30%; inactive = below that, where a call was filed
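Calcium mobilization kinetics were recorded at 1 s intervals in tetracycline-induced HEK293 T-REx D2 cells, first for 180 s after compound addition and then 180 s after EC80 dopamine.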
D2 ag-2: activates the human D2 dopamine receptor | 340,000 compounds, 0.53% hits | AID 485358 | P14416 | HEK293 T-REx D2 cells, calcium flux agonist mode | activation, % at 2 µM;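 active = activation over 3 SD above normal in the single-dose calcium agonist read, cut at about 30% in these data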
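Agonism is scored from calcium flux in a force-coupled, inducible HEK293 cell line expressing D2, read kinetically for 180 s after compound addition against dopamine controls.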
D2 PAM-2: potentiates the human D2 dopamine receptor allosterically; DiscoveRx D2 beta-arrestin cells, luminescence, 90 min; 100% = 57 uM dopamine signal; AID 624464; 360,000 compounds, 0.23% hits; potentiation, % (test concentration not listed); in the data active = potentiation above about 50%; inconclusive = mostly about 30% to 49%
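PathHunter D2 cells, attached overnight at 37 deg C, received compound in DMSO plus dopamine at EC20 (50 nM final) for 90 min at 37 deg C. Beta-arrestin recruitment was read as luminescence after 1 h with detection reagent at ambient temperature.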
D3 ag: D3 receptor agonism confirmed, beta-arrestin readout. 2,300 compounds, 4% hits. AID 720506. Potency, µM (titrated, usually from 76.9 µM), hits mostly activators. shares compounds with D2 ag-2. DiscoveRx D3 beta-arrestin cells, luminescence, 90 min; note: nearly all actives have a fitted effect of over 70% in size
D2 ag-3: counter-screen for D3 agonists: human D2 dopamine receptor agonism | shares compounds with D2 ag-2 | DiscoveRx PathHunter D2 beta-arrestin, luminescence, 90 min; response scale: percent relative to full dopamine signal | Potency, µM (highest dose often 76.9 µM), actives largely listed as activators | 2,300 compounds, 5.9% hits | AID 720507; note: nearly all actives have a fitted effect of over 70% in size
Of the large screens only hits and unclear results are named; the others gave an inactive call (follow-up assays come after a bar, where shown). Sampled rows, rich in hits. Any-hit rate of the full collection: about 2.4%. Unless noted, calls come from the whole dose curve; as a rule, active = well fitted activation curve with a large enough effect; inconclusive = small, poorly fitted or top-dose-only effect; inactive = flat fitted curve, though single readings scatter.

O=C(Cn1cnc2ccccc2c1=O)NCC(=O)N1CCN(Cc2ccc3c(c2)OCO3)CC1	D2 ag-2 48 | D3 ag inactive | D2 ag-3 inactive
Cc1ccc(O)c(NC(=S)NC(=O)Cc2ccc(Cl)cc2)c1	none (no result: D2 PAM-1, D2 antagonist, D2 ag-2) | D3 ag inactive | D2 ag-3 inactive
Cc1cc(NCc2ccc(F)cc2)nc2cc(Cl)ccc12	none | D3 ag inactive | D2 ag-3 inactive
Oc1ccc(Cl)cc1CNCc1ccc(Cl)cc1	none | D3 ag inactive | D2 ag-3 inactive
CN1CCN(c2ccccc2NC(=O)COc2ccccc2)CC1	none
CCCCOC(=O)c1ccc(NC(=O)c2cnc3n(c2=O)CCS3)cc1	none | D3 ag inactive | D2 ag-3 inactive
COC(=O)C(N)Cc1ccc(O)c(O)c1 (stereo not given)	D2 ag-2 41 | D3 ag inactive | D2 ag-3 inactive
Cc1nn(-c2ccc(F)cc2)c(-n2cccc2)c1C(=O)NCCCN1CCN(c2ccccc2F)CC1	none (no result: D2 ag-1, D2 antagonist, D2 PAM-2)
Cc1cccc(N2CCN(Cc3nc(CC4CC4)no3)CC2)n1	none | D3 ag inactive | D2 ag-3 inactive
Brc1cccc(CN2CCN(c3ncccn3)CC2)c1	D2 ag-1 73, D2 antagonist 85, D2 ag-2 73, D2 PAM-2 inconclusive | D3 ag inactive | D2 ag-3 11µM
CC(C)OP(=O)(OC(C)C)C(Nc1cccc(C(=O)O)c1)c1ccccc1 (stereo not given)	none
Oc1cc2c(cc1CN1CCN(c3ncccn3)CC1)OCO2	D2 ag-1 96, D2 antagonist 83, D2 ag-2 86, D2 PAM-2 inconclusive | D3 ag inconclusive | D2 ag-3 0.56µM
CC1CCN(CCCCOc2ccc(Br)cc2)CC1	none
COc1cc(OC)c(OC)cc1CCC(C)NCCC(c1ccccc1)c1ccccc1 (stereo not given)	D2 antagonist 49, D2 ag-2 50 | D3 ag inactive | D2 ag-3 inconclusive
O=C(CSc1ncccc1C(=O)Oc1ccccc1Cl)Nc1ccccc1Cl	none (no result: D2 ag-1, D2 antagonist, D2 PAM-2)
CC(OC(=O)c1nc(Cl)ccc1Cl)C(=O)NC1CCCCC1C (stereo not given)	none | D3 ag inactive | D2 ag-3 inactive
CCCCC[n+]1ccn(C2=C([O-])c3ccccc3C(=O)/C2=N\S(=O)(=O)c2ccc(Cl)cc2)c1	none
CCCCNc1cccc2c1S(=O)(=O)N(CCCC)CC(COCc1ccccc1)O2 (stereo not given)	none (no result: D2 PAM-1, D2 antagonist, D2 ag-2, D2 PAM-2)
O=C(NCC(c1ccco1)N1CCN(c2ccccc2)CC1)C(=O)NC1CC1 (stereo not given)	D2 PAM-2 inconclusive | D3 ag inconclusive | D2 ag-3 inconclusive
CCOC(=O)C1CCN(Cc2cn(C)nc2-c2ccc(Oc3ccccc3)cc2)CC1	none | D3 ag inactive | D2 ag-3 inactive
O=C(NCCN1CCN(c2ccccc2F)CC1)c1ccc2nc3ccccc3c(=O)n2c1	D2 antagonist 57, D2 ag-2 67 | D3 ag inactive | D2 ag-3 inconclusive
CCOC(=O)c1sc2nc3c(cc2c1N)COC(C)(CC)C3 (stereo not given)	none
COc1ccc(-c2cc3nc(-c4ccc(C)cc4)cc(C(F)(F)F)n3n2)cc1	none (no result: D2 ag-1, D2 antagonist, D2 PAM-2)
NC(=O)[C@@H]1CCCN1Cc1nc(-c2ccc(C(F)(F)F)cc2)no1	none
Cc1oc(-c2cccc(Br)c2)nc1CSc1nc2ncccc2[nH]1	none (no result: D2 ag-1, D2 antagonist, D2 PAM-2)
O=C(c1[nH]nc2c1CCc1ccccc1-2)N1CCN(Cc2ccc3c(c2)OCO3)CC1	D2 ag-1 inconclusive, D2 antagonist 71 | D3 ag inactive | D2 ag-3 inconclusive
OC(CNCCc1ccc(C(F)(F)F)cc1)COc1cccc2ccccc12 (stereo not given)	none | D3 ag inactive | D2 ag-3 inactive
Cn1c(C(=O)NCCN2CCN(c3ccccc3F)CC2)cc2c(=O)n(C)c3ccccc3c21	D2 antagonist 95, D2 ag-2 54 | D3 ag inactive | D2 ag-3 inactive
CC(=O)c1ccc(NC(=O)CNC2CCCCC2)cc1	none
COCCn1c(SCC(=O)NCc2ccc3c(c2)OCO3)nnc1-c1c[nH]c2ccccc12	D2 ag-2 64 | D3 ag inactive | D2 ag-3 inactive
CCCNC(=O)C(Cc1ccc(Cl)cc1)NC(=O)c1ccc(C#N)cc1 (stereo not given)	none | D3 ag inactive | D2 ag-3 inactive
CCOC(=O)N1CCN(CC(=O)Nc2ccc(Oc3ccccc3)cc2)CC1	D2 ag-1 44, D2 antagonist 43, D2 ag-2 56 | D3 ag inconclusive | D2 ag-3 inconclusive
CC(C)(C)c1cc(CCC(=O)NNC(=S)NC(=O)c2ccccc2)cc(C(C)(C)C)c1O	none (no result: D2 PAM-1, D2 antagonist, D2 ag-2) | D3 ag inactive | D2 ag-3 inactive
CN(CC(=O)Nc1ccccc1Br)C(=O)c1ccc2c(=O)n3c(nc2c1)CCC3	none | D3 ag inactive | D2 ag-3 inactive
CCOc1ccc(C(=O)N2CC(=O)Nc3ccc(C)cc3C2c2ccc(F)cc2)cc1OCC (stereo not given)	none (no result: D2 ag-1, D2 antagonist, D2 PAM-2)
CC(=O)c1ccc(NC(=O)NCCc2c[nH]c3ccccc23)cc1	none (no result: D2 ag-1, D2 antagonist, D2 PAM-2)
CC(C)(O)C#Cc1ccc(CN2CCN(C3CCCCC3)C(CCO)C2)cc1 (stereo not given)	none
Cc1ccc(-c2cc(NC(=O)c3ccccc3Cl)on2)cc1	none (no result: D2 ag-1, D2 antagonist, D2 PAM-2)
CN(C)c1ccc(NC(=O)CCN2CCN(c3ccccn3)CC2)cc1	D2 ag-1 inconclusive, D2 antagonist 85, D2 ag-2 80, D2 PAM-2 inconclusive | D3 ag inconclusive | D2 ag-3 0.25µM
Cc1cccc(C)c1OCC(O)CN1CCN(c2ccccc2)CC1 (stereo not given)	D2 ag-1 inconclusive, D2 antagonist 87, D2 ag-2 80 | D3 ag inactive | D2 ag-3 inconclusive
O=C(CCn1cnc2onc(-c3ccc(F)cc3)c2c1=O)Nc1ccc(F)c(Cl)c1	none (no result: D2 ag-1, D2 antagonist, D2 PAM-2)
O=C(Nc1ccccc1C(=O)O)C1=NN=CC1	none
C/C(=N\NC(=O)c1nnn(-c2nonc2N)c1-c1ccc2c(c1)OCO2)c1ccc(C)cc1	none | D3 ag inactive | D2 ag-3 inactive
O=C(c1ccccc1)N1CCN(Cc2ccc3c(c2)OCO3)CC1	none
COC(=O)C1CCN(Cc2ccc(OCCCN3CCN(c4ccc([N+](=O)[O-])cc4)CC3)cc2)CC1	D2 antagonist 75, D2 ag-2 54 | D3 ag inactive | D2 ag-3 inactive
Cc1ccccc1NC(=O)COc1coc(CN2CCN(c3ccccc3)CC2)cc1=O	D2 ag-1 inconclusive, D2 ag-2 55 | D3 ag inactive | D2 ag-3 inactive
N#C/C(=C\c1ccc(-c2ccccc2C(=O)O)o1)c1nc2ccccc2[nH]1	none | D3 ag inactive | D2 ag-3 inactive
